# Where “and” joins values, the source holds several entries; their conditions need not be identical. Equal values may be shown once. Results filed as inconclusive are left out. Entries that show only a call come without a potency. Calls of active or inactive are those of the source. Calls follow the shape of the dose curve; as a rule, active = well fitted curve in the direction sought with a large enough effect; inconclusive = small, poorly fitted or top-dose-only effect, or another doubt; inactive = no such curve, though single readings can be large; an effect the other way counts as inactive or inconclusive.
# Legend:
# [1] = target: N-terminal Xaa-Pro-Lys N-methyltransferase 1 (Homo sapiens) (UniProt Q9BV86); assay: qHTS Assay for Inhibitors of N-terminal methyltransferase 1 (NTMT1): LOPAC validation of the NTMT1 SAHH-coupled ThioGlo3 Assay (AID 1347143);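 also: SAH from peptide methylation measured as thiol fluorescence via SAHH coupling and ThioGlo3; nearly all actives have a fitted effect of over 70% in size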; also: potency is read from the fitted curve at half-maximal effect
# Method in brief: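 In this qHTS pilot against the LOPAC set, 125nM NTMT1 met compounds tested at multiple concentrations, and fluorescence was normalized to background.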
# [2] = test system: Zika virus NS2B-NS3 protease (unlinked); assay: Optimization of GU AMC qHTS for Zika virus inhibitors: Unlinked NS2B-NS3 protease assay (AID 1347151); also: nearly all actives have a fitted effect of over 80% in size; also: potency is read from the fitted curve at half-maximal effect
# Method in brief: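 Fluorescence read-out (340 nm ex / 450 nm em) of AMC peptide cleavage, taken immediately and after 15 min at room temperature (~20% conversion). Enzyme was the unlinked NS2B–NS3 complex at 25 nM in Tris pH 8.0 buffer.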
# [3] = test system: Zika virus NS2B-NS3 protease; assay: Primary screen GU AMC qHTS for Zika virus inhibitors (AID 1347154); also: nearly all actives have a fitted effect of over 70% in size; also: potency is read from the fitted curve at half-maximal effect
# Method in brief: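 Unlinked Zika NS2B hydrophilic domain/NS3 protease domain noncovalent complex (25 nM final) in 10 mM Tris-HCl pH 8.0, 0.01% Tween 20, with AMC peptide substrate. Fluorescence (ex 340, em 450 nm) change over 15 min, room temperature; percent inhibition fitted to 4-parameter Hill equation.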
# Furin (Homo sapiens) = Furin (Homo sapiens) (UniProt P09958); assay: Furin counterscreen qHTS for Zika virus inhibitors (AID 1347149); also: nearly all actives have a fitted effect of over 70% in size; also: potency is read from the fitted curve at half-maximal effect
# Method in brief: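 Counterscreen measures cleavage of 2 microM BOC-RVRR-AMC, below its ~15 microM Km, by 5 nM full-length human furin at pH 7.0 after a 15-min compound preincubation. Inhibition derives from the 15-min fluorescence increase at 37C.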
# [4] = test system: Zika virus NS2B-NS3 protease (linked construct); assay: Confirmatory screen NINDS AMC qHTS for Zika virus inhibitors (AID 1347152); also: nearly all actives have a fitted effect of over 70% in size; also: potency is read from the fitted curve at half-maximal effect
# Method in brief: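 Linked NS2B-NS3 1 nM, Tris pH 8.0/0.01% Tween 20; cpd 15 min RT dark; + Nle-KRR-AMC 10 µM (Km 18.3 µM); read 0 and 15 min, 340/450 nm; %inh vs controls, 4-param Hill.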
# [5] = test system: Zika virus NS2B-NS3 protease (unlinked complex); assay: Confirmatory screen GU AMC qHTS for Zika virus inhibitors (AID 1347153); also: nearly all actives have a fitted effect of over 70% in size
# Method in brief: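 Noncovalent NS2B hydrophilic domain/NS3 protease complex (25 nM) in 10 mM Tris-HCl pH 8.0, 0.01% Tween 20 was preincubated 15 min at room temperature with compounds. Then 10 µM AMC substrate (Km 18.3 µM) was added; fluorescence was read over 15 min and fitted to a 4-parameter Hill equation.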
# [6] = ZIKV-mCherry secondary qHTS for Zika virus inhibitors (AID 1347158); also: top concentration of the series differs between compounds
# Method in brief: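 Percent infection is the share of Hoechst-identified Vero nuclei with mCherry signal above 450 RFU (3 SD over negative controls). Cells were infected with recombinant ZIKV-mCherry at MOI 1 after compound addition and imaged 48–72 h later.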
# [7] = Confirmatory screen GU Rhodamine qHTS for Zika virus inhibitors qHTS (AID 1347157); settings: purified enzyme assay, Rhodamine110 substrate fluorescence, 15 min
# Method in brief: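 Percent inhibition derives from the 15-min fluorescence change (ex 480, em 540 nm), normalized to no-enzyme and no-inhibitor wells. Reactions contained 25 nM NS2B-NS3 complex and 1.5 microM substrate in 10 mM Tris-HCl pH 8.0.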
# Furin (Homo sapiens), sequence (P09958 whole entry, looked up): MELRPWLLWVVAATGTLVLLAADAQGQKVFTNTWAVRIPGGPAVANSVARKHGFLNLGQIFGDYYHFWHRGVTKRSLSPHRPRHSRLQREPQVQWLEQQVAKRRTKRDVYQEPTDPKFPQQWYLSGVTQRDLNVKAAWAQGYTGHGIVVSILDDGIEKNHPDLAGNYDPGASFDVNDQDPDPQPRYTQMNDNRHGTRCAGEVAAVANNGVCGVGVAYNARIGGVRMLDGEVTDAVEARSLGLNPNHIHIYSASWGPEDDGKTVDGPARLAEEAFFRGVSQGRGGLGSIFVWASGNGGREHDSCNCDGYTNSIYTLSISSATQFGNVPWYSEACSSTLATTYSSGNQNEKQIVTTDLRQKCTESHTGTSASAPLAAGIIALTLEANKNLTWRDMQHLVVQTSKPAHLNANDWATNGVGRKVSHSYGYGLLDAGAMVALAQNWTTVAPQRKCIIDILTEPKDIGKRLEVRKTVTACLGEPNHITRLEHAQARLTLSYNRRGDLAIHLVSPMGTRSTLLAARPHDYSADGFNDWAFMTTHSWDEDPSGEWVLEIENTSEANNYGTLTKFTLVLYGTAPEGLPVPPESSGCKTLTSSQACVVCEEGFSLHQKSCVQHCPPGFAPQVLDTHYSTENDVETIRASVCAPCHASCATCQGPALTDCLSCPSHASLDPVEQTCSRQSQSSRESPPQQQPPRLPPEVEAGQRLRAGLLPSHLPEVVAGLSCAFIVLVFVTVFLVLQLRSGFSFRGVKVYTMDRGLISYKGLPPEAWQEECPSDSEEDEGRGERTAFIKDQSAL
# N-terminal Xaa-Pro-Lys N-methyltransferase 1 (Homo sapiens), sequence (Q9BV86 whole entry, looked up): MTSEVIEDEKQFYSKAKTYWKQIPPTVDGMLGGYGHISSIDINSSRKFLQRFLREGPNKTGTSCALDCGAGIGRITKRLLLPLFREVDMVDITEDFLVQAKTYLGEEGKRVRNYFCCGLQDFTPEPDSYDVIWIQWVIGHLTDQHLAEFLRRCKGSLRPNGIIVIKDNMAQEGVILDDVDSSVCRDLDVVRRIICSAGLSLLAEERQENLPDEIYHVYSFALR
structure (smiles),measurement,setting,value
CC(C(=O)O)c1cccc(C(=O)c2ccccc2)c1 (stereo not drawn),Potency,[1],inactive
same,Potency,[2],inactive
same,Potency,[3],inactive
CN(C)C(=O)C(CCN1CCC(O)(c2ccc(Cl)cc2)CC1)(c1ccccc1)c1ccccc1,Potency,[1],inactive
same,Potency,[2],inactive
same,Potency,[3],inactive
COc1cc2nc(N3CCN(C(=O)C4COc5ccccc5O4)CC3)nc(N)c2cc1OC (stereo not drawn),Potency,[1],56.2 µM (active)
same,Potency,[2],26.7 µM (active)
same,Potency,[3],9.07 µM (active) and 24.1 µM (active)
COc1ccc(CCN(C)CCCC(C#N)(c2ccc(OC)c(OC)c2)C(C)C)cc1OC (stereo not drawn),Potency,[1],inactive
same,Potency,[2],inactive
same,Potency,[3],inactive
Cc1cc(C(C)(C)C)c(O)c(C)c1CC1=NCCN1,Potency,[1],inactive
same,Potency,[2],inactive
same,Potency,[3],inactive
NS(=O)(=O)c1cc2c(cc1Cl)NCNS2(=O)=O,Potency,[1],inactive
same,Potency,[2],inactive
same,Potency,[3],inactive
O=c1[nH]cc(F)c(=O)[nH]1,Potency,[1],inactive
same,Potency,[2],inactive
same,Potency,[3],inactive
Cc1ccc(-c2cc(C(F)(F)F)nn2-c2ccc(S(N)(=O)=O)cc2)cc1,Potency,[1],inactive
same,Potency,[2],inactive
same,Potency,[3],inactive
COc1nc(C)nc(Cl)c1NC1=NCCN1,Potency,[1],inactive
same,Potency,[2],inactive
same,Potency,[3],inactive
Cn1cnc2c1c(=O)[nH]c(=O)n2C,Potency,[1],inactive
same,Potency,[2],inactive
same,Potency,[3],inactive
Fc1ccc([C@@H]2CCNC[C@H]2COc2ccc3c(c2)OCO3)cc1,Potency,[1],inactive
same,Potency,[2],inactive
same,Potency,[3],inactive
Cn1c(=O)c2[nH]cnc2n(C)c1=O,Potency,[1],inactive
same,Potency,[2],inactive
same,Potency,[3],inactive
COc1ccc(C2CNC(=O)C2)cc1OC1CCCC1 (stereo not drawn),Potency,[1],inactive
same,Potency,[2],inactive
same,Potency,[3],inactive
CC(C)NCC(O)COc1ccc(CCOCC2CC2)cc1 (stereo not drawn),Potency,[1],inactive
same,Potency,[2],inactive
same,Potency,[3],inactive
COc1ccccc1OCC(O)CN1CCN(CC(=O)Nc2c(C)cccc2C)CC1 (stereo not drawn),Potency,[2],inactive
same,Potency,[3],inactive
NCCc1cnc[nH]1,Potency,[1],inactive
same,Potency,[2],inactive
same,Potency,[3],inactive
COc1ccccc1OCCNCC(O)COc1cccc2[nH]c3ccccc3c12 (stereo not drawn),Potency,[2],inactive
same,Potency,[3],inactive
N[C@@H](Cc1c[nH]c2ccc(O)cc12)C(=O)O,Potency,[1],50.1 µM (active)
same,Potency,[3],inactive
CN1CCC(=C2c3ccccc3CC(=O)c3sccc32)CC1,Potency,[2],inactive
same,Potency,[3],inactive
COc1ccccc1N1CCN(CC(O)COc2cccc3ccccc23)CC1 (stereo not drawn),Potency,[3],inactive
Cc1cn([C@H]2C=C[C@@H](CO)O2)c(=O)[nH]c1=O,Potency,[1],inactive
same,Potency,[3],inactive
CN1CCN(C2=Nc3cc(Cl)ccc3Nc3ccccc32)CC1,Potency,[2],inactive
same,Potency,[3],inactive
Nc1c2c(nc3ccccc13)CCCC2,Potency,[3],inactive
CC1(CN2CCC(n3c(=O)[nH]c4ccccc43)CC2)OCc2ccccc2-n2cccc21 (stereo not drawn),Potency,[3],inactive
C[C@@H]1CC(=O)NN=C1c1ccc(NN=C(C#N)C#N)cc1,Potency,[3],inactive
C[C@](N)(Cc1ccc(O)c(O)c1)C(=O)O,Potency,[2],inactive
CNCCCC12CCC(c3ccccc31)c1ccccc12,Potency,[2],inactive
same,Potency,[3],inactive
CN1CCN2c3ccccc3Cc3ccccc3C2C1 (stereo not drawn),Potency,[2],inactive
same,Potency,[3],inactive
CN1CCC(=C2c3ccccc3C=Cc3ccccc32)CC1,Potency,[1],inactive
same,Potency,[2],inactive
same,Potency,[3],inactive
NCCS(=O)(=O)O,Potency,[1],inactive
same,Potency,[2],inactive
same,Potency,[3],inactive
CN1C(C(=O)Nc2ccccn2)=C(O)c2ccccc2S1(=O)=O,Potency,[2],inactive
same,Potency,[3],inactive
Clc1ccc2c(c1)C(N1CCNCC1)=Nc1ccccc1O2,Potency,[1],inactive
same,Potency,[2],inactive
same,Potency,[3],inactive
Clc1ccccc1C(c1ccccc1)(c1ccccc1)n1ccnc1,Potency,[1],inactive
same,Potency,[3],inactive
Nc1nc2c(ncn2COC(CO)CO)c(=O)[nH]1,Potency,[1],inactive
same,Potency,[2],inactive
same,Potency,[3],inactive
C[C@H]1c2cccc(O)c2C(O)=C2C(=O)[C@]3(O)C(O)=C(C(N)=O)C(=O)[C@@H](N(C)C)[C@@H]3[C@@H](O)[C@@H]21,Potency,Furin (Homo sapiens),inactive
same,Potency,[2],inactive
same,Potency,[4],inactive
same,Potency,[5],inactive
Cn1ccc2cc3c(cc21)CCN3C(=O)Nc1cccnc1,Potency,Furin (Homo sapiens),21.5 µM (active)
same,Potency,[4],24.1 µM (active)
same,Potency,[5],27.1 µM (active)
same,outcome,[6],inactive
Cc1ccc(C(=O)Nc2ccc(S(=O)(=O)O)c3cc(S(=O)(=O)O)cc(S(=O)(=O)O)c23)cc1NC(=O)c1cccc(NC(=O)Nc2cccc(C(=O)Nc3cc(C(=O)Nc4ccc(S(=O)(=O)O)c5cc(S(=O)(=O)O)cc(S(=O)(=O)O)c45)ccc3C)c2)c1,Potency,[1],inactive
same,Potency,[2],16.8 µM (active)
same,Potency,[3],5.01 µM (active)
same,Potency,[7],2.82 µM (active) and 2 µM (active) and 2.24 µM (active)
COc1ccc2[nH]cc(CCNC(C)=O)c2c1,Potency,[3],inactive
CCCNCC(O)COc1ccccc1C(=O)CCc1ccccc1 (stereo not drawn),Potency,[2],inactive
same,Potency,[3],inactive
Cc1cn([C@H]2C[C@H](N=[N+]=[N-])[C@@H](CO)O2)c(=O)[nH]c1=O,Potency,[3],inactive
COc1cc2nc(N(C)CCCNC(=O)C3CCCO3)nc(N)c2cc1OC (stereo not drawn),Potency,[1],39.8 µM (active)
same,Potency,[2],26.7 µM (active)
same,Potency,[3],8.09 µM (active) and 21.5 µM (active)
CN(C)C(=N)N=C(N)N,Potency,[3],inactive
CN1C2CCC1CC(OC(=O)C(CO)c1ccccc1)C2 (stereo not drawn),Potency,[1],inactive
same,Potency,[2],inactive
same,Potency,[3],inactive
O=c1c(-c2ccc(O)cc2)coc2cc(O)cc(O)c12,Potency,[2],inactive
same,Potency,[3],inactive
O=C(c1ccc(F)cc1)C1CCN(CCn2c(=O)[nH]c3ccccc3c2=O)CC1,Potency,Furin (Homo sapiens),inactive
same,Potency,[4],inactive
same,Potency,[5],inactive
same,Potency,[3],inactive
O=C1N(c2ccccc2)c2ccccc2C1(Cc1ccncc1)Cc1ccncc1,Potency,[1],inactive
same,Potency,[2],inactive
same,Potency,[3],inactive
NCCCCCC(=O)O,Potency,[1],inactive
same,Potency,[2],inactive
same,Potency,[3],inactive
CC1(C)O[C@H]2CC(=O)OC[C@]23[C@H]2CC[C@@]4(C)[C@H](c5ccoc5)OC(=O)[C@H]5O[C@]54[C@]2(C)C(=O)C[C@@H]13,Potency,[3],inactive

# — PubChem BioAssay (NCATS)
